Results on 13 molecules are retold here after the supplement of paper PMC8699584.

Values joined by “and” are separate entries in the source; they are usually repeats but may differ in a detail not shown here. Identical values can stand only once. Counter-ions that a name gives are not always drawn. ± gives the standard deviation of the averaged measurements.

This assay concerns Molm13. In words: cell viability relative to DMSO control (bortezomib = 0%); higher = less growth inhibition. Particulars: 10 nM; 72 h. In short, it runs like this:
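Using 384-well plates, a set of 679 approved and investigational compounds was tested once at 10 nM against acute myeloid leukemia cells (1000 cells per well in 50 µL) over 72 h, with the whole screen done in duplicate. Viability readout relied on CellTiter-Glo luminescence measured on an EnVision reader. For each plate, linear regression mapped values between positive-control-treated cells at 0% and DMSO-treated cells at 100%.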
Consider `Cc1ccc([N+](=O)[O-])cc1S(=O)(=O)N(C)/N=C/c1cnc2ccc(Br)cn12` [PIK-75 (hydrochloride)], for which the cell viability – broadly, a read-out of living cells in per cent, often relative to untreated cells – stood at 94.7 ± 11%. Consider `COc1cc2ncnc(Nc3ccc(F)c(Cl)c3)c2cc1OCCCN1CCOCC1` [Gefitinib], for which the cell viability is 114.4 ± 0.96%. For the molecule `CC(C)n1cnc2c(NCc3ccccc3)nc(NCCCO)nc21` [Bohemine], the cell viability was found to be 95.3 ± 4.3%. With `Oc1ccc(-c2nc(-c3ccc(F)cc3)c(-c3ccncc3)[nH]2)cc1` the figure was 94% and 105%; with `CCn1c(=O)c(-c2ccc(-c3cncs3)cc2Cl)cc2cnc(Nc3ccc(N4CCN(C)CC4)cc3)nc21`, 106 ± 6.4%.

As for `COc1ccc(CCNCc2ccc(OCc3ccc(Cl)nc3)c(OC)c2)cc1OC` [SBE 13 hydrochloride], the cell viability is 99.3 ± 18%. Take `CCN1CCN(c2ccc(Nc3cc(N(C)C(=O)Nc4c(Cl)c(OC)cc(OC)c4Cl)ncn3)cc2)CC1`: the cell viability is 110 ± 17%. Regarding `Cc1ncc(CCCN(C)C)cc1Nc1ncc2c(n1)-c1ccc(C(F)(F)F)cc1NC(=S)C2`, the cell viability is 100 ± 2.9%.

As to `CNC(=O)c1ccccc1Oc1nc(Nc2cc(OC)c(OC)c(OC)c2)ncc1Br`, the cell viability was found to be 98.7 ± 26%. The value for `CCN1CCN(Cc2ccc(Nc3ncc(F)c(-c4cc(F)c5nc(C)n(C(C)C)c5c4)n3)nc2)CC1` was 105% and 98.2%; that for `CN1CCN(CCOc2cc(OC3CCOCC3)c3c(Nc4c(Cl)ccc5c4OCO5)ncnc3c2)CC1` [Saracatinib (AZD0530)] was 98.2 ± 3.5%. In the case of `N#CC1(c2ccc(NC(=O)c3cccnc3NCc3ccncc3)cc2)CCCC1` [Apatinib], the cell viability stood at 113 ± 10%. The value for `C=CC(=O)N1CCC(Oc2cc3c(Nc4ccc(Cl)c(Cl)c4F)ncnc3cc2OC)CC1` [Poziotinib (HM781-36B)] was 111.4 ± 0.44%.
